This is a sample that favours compounds with a hit; in the whole collection about 3.4% have one here.
PP1 counter – PP1-alpha phosphatase inhibitors, primary screen, counter-screen for PP5 inhibitor project, biochemical, fluorescence, OMFP substrate, single point | Serine/threonine-protein phosphatase PP1-alpha catalytic subunit (Homo sapiens), P62136 | inhibition, % at 6.7 µM | 320,000 compounds, 0.9% hits | AID 2235, 2010 | purified PP1alpha;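 active = inhibition above the mean inhibition of all tested compounds plus 3 SD, computed separately for each screening campaign, cut at about 15% in these data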
Target sequence (P62136 whole entry, looked up): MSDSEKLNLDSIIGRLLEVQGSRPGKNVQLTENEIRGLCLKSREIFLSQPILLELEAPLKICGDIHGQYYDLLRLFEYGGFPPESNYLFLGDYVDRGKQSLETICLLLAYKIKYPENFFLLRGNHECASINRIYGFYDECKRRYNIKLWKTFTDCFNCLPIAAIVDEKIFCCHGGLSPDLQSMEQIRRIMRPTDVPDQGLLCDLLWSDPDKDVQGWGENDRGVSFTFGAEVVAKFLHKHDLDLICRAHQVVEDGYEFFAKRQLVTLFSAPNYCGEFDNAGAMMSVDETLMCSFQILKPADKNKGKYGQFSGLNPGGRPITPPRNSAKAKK
PAFAH2 inh – PAFAH2 enzyme inhibitors, primary screen, biochemical, fluorescence polarization, human. recombinant PAFAH2, FP-rhodamine activity probe. Platelet-activating factor acetylhydrolase 2, cytoplasmic (Homo sapiens), Q99487. inhibition, % at 3.39 µM. 340,000 compounds, 0.99% hits. AID 492956, 2010;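 active = inhibition above the mean over all tested compounds plus 3 SD, cut at about 30% in these data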;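 also: inhibitors block probe labeling of enzyme so polarization drops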
PAFAH1B3 FP inh – PAFAH1B3 enzyme inhibitors, primary screen, biochemical, fluorescence polarization, human | Platelet-activating factor acetylhydrolase IB subunit alpha1 (Homo sapiens), Q15102 | recombinant PAFAH1B3, FP-rhodamine probe | inhibition, % at 3.39 µM | 340,000 compounds, 0.28% hits;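 active = inhibition above the screen-wide average of all tested compounds plus 3 SD, cut at about 25% in these data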
pPAFAH inh – pPAFAH enzyme inhibitors, primary screen, biochemical, fluorescence polarization, human. recombinant pPAFAH, FP-rhodamine probe fluorescence polarization. inhibition, % at 3.39 µM. 330,000 compounds, 1.5% hits. AID 463082, 2010;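 active = inhibition above the mean inhibition across the screen plus 3 SD, cut at about 25% in these data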;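 also: inhibitors block binding of the rhodamine activity-based probe so polarization drops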
PP5 primary – PP5 phosphatase inhibitors, primary screen, biochemical, fluorescence | Serine/threonine-protein phosphatase 5 (Homo sapiens), P53041 | purified PP5c, OMFP substrate fluorescence | inhibition, % at 6.7 µM | 320,000 compounds, 0.18% hits | AID 1987, 2009;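 active = inhibition above the campaign's mean inhibition across all tested compounds plus 3 SD, cut at about 9.5% in these data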
PAFAH1B2 FP inh – PAFAH1B2 enzyme inhibitors, primary screen, biochemical, fluorescence polarization, human. 340,000 compounds, 1.2% hits. inhibition, % at 3.39 µM. AID 492953, 2010. Platelet-activating factor acetylhydrolase IB subunit alpha2 (Homo sapiens), P68402. recombinant PAFAH1B2, FP-rhodamine activity probe;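 active = inhibition above the mean of all tested compounds plus 3 SD, cut at about 24% in these data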
PAFAH1B3 conf FP – PAFAH1B3 enzyme inhibitors, confirmation, biochemical, fluorescence polarization, human. shares compounds with PAFAH1B3 FP inh. recombinant PAFAH1B3, FP-Rh activity-based probe. inhibition, % at 3.39 µM. 390 compounds, 30% hits. AID 493032, 2011;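 active = average inhibition over triplicate runs above the hit cutoff set in the earlier primary screen, cut at about 25% in these data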
Of the large screens only hits and unclear results are named; the others gave an inactive call (follow-up assays come after a bar, where shown).

CCc1cc2c(=O)c(-c3ccc4c(c3)OCO4)coc2c(CN(C)C)c1O	none
Cc1cccc(C(=O)Oc2ccc(/C=N/NC(=O)c3cc(O)cc(O)c3)cc2)c1	PAFAH1B3 FP inh 26 (no result: PP1 counter, pPAFAH inh, PP5 primary) | PAFAH1B3 conf FP inactive
CCOc1ccccc1Nc1ccc(C(=O)O)cc1N	none
Cc1ccc(NC(=O)C2OCCc3ccccc32)cc1Cl (stereo unspecified)	none
CCCS(=O)(=O)c1c(S(=O)(=O)CCC)c2c(C)cccn2c1C(=O)N/N=C/c1cc(O)cc(O)c1	PAFAH1B3 FP inh 27 | PAFAH1B3 conf FP inactive
CCN(CC)CCc1nc(-c2ccccc2)no1	PAFAH1B3 FP inh 29 | PAFAH1B3 conf FP 34
CCCNC(=O)c1ccc2c(=O)c(O)c(-c3ccc(C)cc3)[nH]c2c1	PAFAH1B3 FP inh 27 | PAFAH1B3 conf FP inactive
Cc1cc(C)c2c(N)c(C(=O)Nc3c(C)n(C)n(-c4ccccc4)c3=O)sc2n1	none
Cc1cc(C)cc(NS(=O)(=O)c2c(C(=O)N3CCOCC3)c(C)n(C)c2C)c1	none
COc1cc2c(cc1OC)CN(CCC(=O)c1ccc(Br)cc1)CC2	PAFAH1B3 FP inh 33 | PAFAH1B3 conf FP 28
Cc1cn2c(N)c(C=C3C=C(Cl)C(=O)C(Cl)=C3)c(=O)nc2s1	PAFAH1B3 FP inh 35 (no result: PP1 counter, pPAFAH inh, PP5 primary) | PAFAH1B3 conf FP inactive
O=C(c1ccccc1)C1C(c2ccccc2)C1[N+](=O)[O-] (stereo unspecified)	none
CC(C)NCC(O)(c1ccc(Cl)cc1)c1ccc(Cl)cc1	PAFAH1B3 FP inh 29 | PAFAH1B3 conf FP inactive
O=S(=O)(Nc1c(S(=O)(=O)c2ccccc2)c2nc3ccccc3nc2n1C1CCCCC1)c1ccccc1	PAFAH1B3 FP inh 60 | PAFAH1B3 conf FP inactive
CCOc1ncccc1C(=O)OCC(=O)Nc1ccc(C(N)=O)cc1	none
CCC(=O)Oc1ccc(C/C(=N\O)c2ccc(O)cc2O)o1	PAFAH1B3 FP inh 27 | PAFAH1B3 conf FP 38
O=c1cc[nH]c2c1ccc1c(=O)cc[nH]c12	PAFAH1B3 FP inh 31 | PAFAH1B3 conf FP 80
NS(=O)(=O)c1ccc(NC(=O)COC(=O)/C=C/c2ccc([N+](=O)[O-])cc2)cc1	none
O=C(Cc1ccc(NC(=O)C2CCN(C(=O)CCc3ccccc3)CC2)cc1)Nc1ccc(C(=O)N2CCOCC2)cc1	none (no result: PP1 counter, pPAFAH inh, PP5 primary)
O=C1c2ccccc2C(=O)c2c(O)c(O)cc(O)c21	PAFAH1B3 FP inh 40, pPAFAH inh 47 (no result: PP1 counter, PP5 primary) | PAFAH1B3 conf FP 29
CCc1ccc(C(=O)NNC(=O)c2cccc(N3C(=O)CCC3=O)c2)cc1	none
Cc1ccc(S(=O)(=O)NCc2cn3c(C)csc3n2)cc1	none
CNC1=C(N(C(C)=O)c2ccc(Br)cc2)C(=O)c2ccccc2C1=O	PAFAH1B3 FP inh 38 | PAFAH1B3 conf FP inactive
CC(C)(C)c1ccc(OCC(=O)NCc2ccco2)cc1	none
CCCn1c(SCC(=O)N(CC)c2c(N)n(Cc3ccccc3)c(=O)[nH]c2=O)nnc1-c1ccncc1	none (no result: PP1 counter, pPAFAH inh, PP5 primary)
COc1ccc2c3c(cccc13)N(C)N=C2C	PP1 counter 17, PAFAH1B3 FP inh 27 | PAFAH1B3 conf FP inactive
COc1ccc(/C=C/C(=O)OCC(=O)Nc2cc(S(=O)(=O)N(C)C)ccc2Cl)cc1	none
COc1ccc(Br)cc1S(=O)(=O)NCCc1cccs1	none (no result: PP1 counter, PP5 primary)
CC(=O)C[C@H](O)CC(=O)[C@@H]1OC(=O)CCCCC/C=C/Cc2ccccc21	none (no result: PP1 counter, PP5 primary)
N=C1/C(=C/c2ccc(-c3cccc(C(=O)O)c3)o2)C(=O)N=C2SC(CC(=O)N3CCOCC3)=NN12	PAFAH1B3 FP inh 30 | PAFAH1B3 conf FP inactive
Cc1nn(-c2ccccc2)c2sc(C(=O)NNC(=O)COc3cccc4ccccc34)cc12	none
CCCC[n+]1ccn(C2=C([O-])c3ccccc3C(=O)/C2=N\S(=O)(=O)c2ccccc2)c1	PAFAH1B3 FP inh 36 | PAFAH1B3 conf FP 26
Cc1ccc(-c2[nH]c3cc(C(N)=O)ccc3c(=O)c2O)cc1	PAFAH1B3 FP inh 29 | PAFAH1B3 conf FP inactive
CCCCC1=CC2=C(c3ccco3)C(=O)C(C)(OC(=O)c3ccc(OC)cc3)C(=O)C2=CN1C(CO)CO (stereo unspecified)	none

Screens from PubChem.
